# Hits are enriched below; roughly 10% of the tested compounds scored in any of these assays.
# hNpr1 antagonist – blocks ANP-stimulated signaling of human Npr1 receptor | P16066 | HEK293 hNpr1 GloSensor cGMP, ANP-stimulated luminescence | Potency, µM (top dose mostly 46.3 µM), most hits filed as inhibitors | hit rate 1.6% among 76,000 | AID 1347048; calls by dose curve; note: nearly all actives have a fitted effect of over 60% in size
#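 Compound pre-incubated 30 min at room temperature on GloSensor-loaded HEK293 cells stably carrying hNpr1 and the pGS-40F cGMP biosensor. Stimulation uses hNppA at 0.1 nM final; luminescence is taken at baseline and 20 min post-agonist.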
# Luciferase inh – inhibitors of firefly (Photinus pyralis) luciferase; P08659; purified P. pyralis luciferase, luminescence, biochemical; Potency, µM (series often up to 115 µM), hits mostly inhibitors; hit rate 2.5% among 76,000; AID 1347043; note: nearly all actives have a fitted effect of over 65% in size
# Target sequence (P08659 whole entry, looked up): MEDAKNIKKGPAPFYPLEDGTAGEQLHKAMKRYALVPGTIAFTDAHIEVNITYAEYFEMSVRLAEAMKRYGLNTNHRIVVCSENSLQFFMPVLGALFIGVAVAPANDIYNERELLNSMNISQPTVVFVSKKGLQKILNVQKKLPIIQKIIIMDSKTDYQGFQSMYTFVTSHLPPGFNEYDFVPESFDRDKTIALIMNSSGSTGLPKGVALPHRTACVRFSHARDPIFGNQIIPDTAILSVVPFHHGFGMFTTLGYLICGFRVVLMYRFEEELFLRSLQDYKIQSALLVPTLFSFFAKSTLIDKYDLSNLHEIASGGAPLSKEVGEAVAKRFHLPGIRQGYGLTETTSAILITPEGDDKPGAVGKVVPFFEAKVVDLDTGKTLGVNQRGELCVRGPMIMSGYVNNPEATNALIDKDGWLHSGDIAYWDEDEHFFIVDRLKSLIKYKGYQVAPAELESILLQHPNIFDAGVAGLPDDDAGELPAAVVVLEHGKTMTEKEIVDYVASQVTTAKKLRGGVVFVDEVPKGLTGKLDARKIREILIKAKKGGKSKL
#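 FLuc 10nM, D-luciferin 10uM, ATP 10uM, Mg acetate 10mM, Tris acetate pH 7.5, Tween/BSA; cpd qHTS; enzyme added last; CCD luminescence.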
# GPT2 inhibitor – GPT2 alanine aminotransferase inhibition; Q8TD30; Recombinant GPT2, coupled pyruvate oxidase/HRP Amplex Red fluorescence; hit rate 0.25% among 100,000; Potency, µM (series often up to 57.7 µM), actives largely listed as inhibitors; note: nearly all actives have a fitted effect of over 60% in size
#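 GPT2 10ng/uL, a-KG 250uM, L-Ala 2mM, HEPES pH7.5 + 0.0001% Tween; 30 min RT. Then Amplex mix (PO/HRP/ThPP), 30 min RT dark, fluorescence. AOA 50uM used as positive control.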
# HEK cytotox – kills HEK 293 cells. HEK 293 viability, ATP luminescence (CellTiter-Glo), 48-72 h. Potency, µM (doses to about 115 µM), usual class: inhibitors. hit rate 6.6% among 94,000; note: nearly all actives have a fitted effect of over 60% in size
#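 Cells seeded first (HEK 293, 250 cells/well), then compound added by pintool. Incubation ran 48 or 72 hr at 37 degree Celsius. CellTiter-Glo was added and luminescence imaged after 10 min at room temperature.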
# 3T3 cytotox – cytotoxic compounds in NIH 3T3 cells | AID 1345082 | NIH 3T3 viability, CellTiter-Glo ATP luminescence, 48-72 h | Potency, µM (titrated, usually from 96.7 µM), usual class: inhibitors | hit rate 4.3% among 94,000; note: nearly all actives have a fitted effect of over 55% in size
#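 Mouse fibroblast NIH 3T3 cells, 400 per well, received compound via pintool and were incubated for 48 or 72 hr prior to CellTiter-Glo ATP luminescence measurement.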
# Numbers stand for hits; i = inactive; ? = inconclusive; nt = not tested or not shown; ! = not confirmed by another sample. Unless noted, calls come from the whole dose curve; as a rule, active = well fitted curve in the direction sought with a large enough effect; inconclusive = small, poorly fitted or top-dose-only effect, or another doubt; inactive = no such curve, though single readings can be large; an effect the other way counts as inactive or inconclusive.
SMILES,hNpr1 antagonist,Luciferase inh,GPT2 inhibitor,HEK cytotox,3T3 cytotox
COc1ccccc1-c1cccc(C(=O)N2CCN(C(=O)c3ccc(Cl)cc3)CC2)c1,nt,nt,i,?,32µM
Cc1ccc(Nc2ccnc(N3CCC(C(=O)N4CCN(c5ncccn5)CC4)CC3)n2)cc1,nt,nt,i,17.8µM,35.5µM
COc1ccc2c(c1)CCN=C2C[C@H]1CN(C(=O)C(C)(C)C)CC[C@H]1CC(=O)O,i,i,?,112µM,?
CC(C)(C)C(Cn1ccnc1)NC(=O)c1cc(COc2ccc3c(c2)CCCC3)on1 (stereo not drawn),i,?,i,25µM,20µM
COc1ccc(C2Cn3nnc(C(=O)N4CCC(C(=O)Nc5cc(C)cc(C)c5)CC4)c3CO2)cc1 (stereo not drawn),i,i,i,35.5µM,44.7µM
CC1(C(=O)N2CCOc3c(O)cc(-c4cccc(Cl)c4)cc3C2)CCCO1 (stereo not drawn),i,i,i,44.7µM,?
O=C(c1nc(-c2ccc(Cl)nc2)c2ccccn12)N1CCCC1,nt,nt,i,?,?
COc1ccccc1-c1cccc(CN2CCCC(C(=O)NCc3ccc4c(c3)OCO4)C2)c1 (stereo not drawn),nt,nt,i,35µM,?
COc1ccc(CN2CC3(CCN(S(=O)(=O)c4ccccc4Cl)CC3)C2=O)cc1,i,i,i,?,?
COc1ccc(-c2c(C(=O)NC3CC3)nc3sccn23)cc1,nt,nt,i,i,i
CC(C)C[C@@H]1N[C@H](C(=O)NCc2cccs2)Cc2c[nH]c3cccc1c23,i,i,?,40µM,40µM
O=[S+]([O-])(NCC1CN(Cc2cccc(Cl)c2)CC12CN(c1ccccc1)C2)c1ccccc1 (stereo not drawn),i,i,i,?,?
COc1cccc(CN2CCOC3(CCN(Cc4cccc(Cl)c4)CC3)C2=O)c1,i,i,i,79.4µM,?
CN1CCC(Oc2nccnc2N2CCc3ccccc32)C1 (stereo not drawn),i,i,i,i,i
C=CCNC(=O)c1cnn2ncccc12,i,50.1µM,i,i,i
CCc1nc(-c2ccc(OC3CCN(S(=O)(=O)Cc4ccccc4)C3)cc2)no1 (stereo not drawn),?,?,i,44.7µM,?
O=C1COc2ccc(-c3ccccc3)nc2CN1CCOc1ccccc1,i,i,i,?,45µM
COc1ccc(OCc2nc(C)c(CCO)c(=O)n2CC(=O)Nc2ccc(C)c(C)c2)cc1,i,i,i,?,i
CCn1cc(S(=O)(=O)N2CCC(CCc3nc(C4CCOCC4)no3)CC2)cn1,nt,nt,i,?,?
CC(Cc1ccncc1)Nc1nccc(-c2cnn(-c3ccccc3)c2)n1 (stereo not drawn),i,?,i,40µM,?
COc1ccc(OC)c(NC(=O)c2cc3c(N4CCSCC4)nc(C)cn3n2)c1,i,i,i,i,i
FC(F)(F)c1ccc(N2C3CCC2CN(Cc2cccc(-c4cccs4)c2)C3)cc1,nt,nt,i,i,?
Cc1ccc(CN2CC[C@H](c3nnc(-c4ccccc4)o3)C2)cc1,i,?,i,?,?
COc1ccc(F)cc1-c1cccc(C(=O)NCCNC(=O)c2ccc(Cl)nc2)c1,nt,nt,i,40µM,?
Cn1cc(-c2cnc3[nH]cc(CC(=O)N4CCCC4)c3c2)cn1,i,i,?,i,32µM
SMILES,hNpr1 antagonist,Luciferase inh,GPT2 inhibitor,HEK cytotox,3T3 cytotox
Cc1ccc(-c2cccc(CN3CCCC3C(=O)NCC(F)F)c2)cc1Cl (stereo not drawn),nt,nt,nt,40µM,?
O=C(Cc1ccc(Cl)cc1)NCCNC(=O)c1cccc(-c2ccc(C(F)(F)F)cc2)c1,nt,nt,?,?,35µM
CN(C)c1cccc(-c2cnc(Nc3ccncc3)c3c2CCO3)c1,i,i,i,56.2µM,50.1µM
C=CCOC(=O)C1=C(C)N=C2SC=C(CC(=O)N3CCOCC3)N2C1c1ccc(C)cc1C (stereo not drawn),?,?,i,?,i
CC(C/C=C/C(C)(C)O)C1CCC(C)(O)C(O)C1 (stereo not drawn),nt,nt,i,nt,nt
Cn1cc(CN2CCOC[C@H]2c2nc(C(C)(C)C)co2)c2ccccc21,i,i,i,89µM,?
O=C1[C@@H]2C[C@@H](O)CN2C2(CN(Cc3c[nH]c4ccccc34)C2)C(=O)N1Cc1cccc(Cl)c1,i,i,i,?,?
CN(C)C(=O)c1cn2cc(-c3ccc(F)cc3)sc2n1,nt,nt,i,i,i
COc1ccc(CN2C=C(C(=O)OCc3noc(-c4ccc(C)c(C)c4)n3)C(C)=NS2(=O)=O)cc1,?,i,i,?,i
O=C(C1CCCCC1)N1CCC2(CC1)CC(Cc1nc(-c3cnccn3)no1)CCO2 (stereo not drawn),nt,nt,i,i,i
CNC(=O)C1CCCN(Cc2cccc(-c3cccs3)c2)C1 (stereo not drawn),nt,nt,nt,100µM,i
CCN(CC)Cc1nc(C2(O)CCN(C3CCC(F)(F)CC3)CC2)cs1,i,i,i,?,?
CC(C)CNC(=O)c1cccc2c1CCN2C(=O)c1ccc(F)cc1,i,i,i,?,i
CNCC[C@H](Oc1cccc2ccccc12)c1cccs1,nt,nt,9.7µM!,nt,nt
CN(Cc1ccco1)C(=O)c1ccc(-c2ccc(N3CCCCCC3)nc2)cc1,?,?,i,39.8µM,?
Cn1nc(C(=O)N2CCC(OCCOc3ccccc3)CC2)c2ccccc21,i,40µM,i,?,?
O=C(C1CC1)N1CCc2nc(-c3ccc(Cl)cc3)nc(-c3ccccc3)c2C1,i,i,i,40µM,?
CCNC(=O)N1CCC(Oc2ccc(-c3noc(-c4ccccc4)n3)cc2)C1 (stereo not drawn),nt,nt,i,17.8µM,?
Cc1ccccc1C(=O)N1CCCC(C(=O)N2CCC(c3nc4ncccc4[nH]3)C2)C1 (stereo not drawn),nt,nt,i,i,i
COCC(=O)NC1CCCN(c2ccc3nnc(C4CC4)n3n2)C1 (stereo not drawn),nt,nt,nt,i,i
CC(=O)N1Cc2ccccc2CC2(CCCN(CCc3ccccc3)C2)C1 (stereo not drawn),nt,nt,i,?,i
CCOc1ccccc1N1CCN(c2ncncc2-c2nc(-c3ccccc3)no2)CC1,i,i,i,?,?
O=C(C[C@H]1NC(=O)c2ccccc2NC1=O)Nc1nc(-c2ccncc2)cs1,i,i,i,i,?
O=C(NC1CCN(Cc2cccc(-c3ccc(F)c(F)c3)c2)CC1)c1ccc(F)cc1,nt,nt,i,40µM,40µM
COc1ccc(CN2CCNc3cc(-c4ccccc4)ncc3C2)cc1O,i,i,i,89.1µM,?

# High-throughput results as filed in PubChem BioAssay.
